Source: PubChem (National Center for Advancing Translational Sciences (NCATS))
KB-3-1 cytotox: KB-3-1 parental cell cytotoxicity. KB-3-1 viability, CellTiter-Glo ATP luminescence, 72 h. Potency, µM (series often up to 46.1 µM), most hits filed as cytotoxic. 400,000 compounds, 1.4% hits; note: nearly all actives have a fitted effect of over 60% in size
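KB-3-1 parental drug-naive adenocarcinoma cells in DMEM/10% FBS, incubated 72 h at 37 C with pin-transferred compounds across a concentration series. Viability by CellTiter-Glo luminescence; concentration-response curves fitted after normalization.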
MCF10A rereplic: induces DNA re-replication in MCF 10a normal breast cells | MCF 10A DNA re-replication, Hoechst nuclear intensity, 48 h | Potency, µM (series often up to 46.1 µM), most hits filed as activators | 350,000 compounds, 2.9% hits | AID 624296; note: nearly all actives have a fitted effect of over 50% in size
SW480 rerep: DNA re-replication induction in SW480 cells; SW480 DNA re-replication, Hoechst DNA content imaging, 48 h; Potency, µM (top dose mostly 46.1 µM), actives largely listed as activators; 340,000 compounds, 1.8% hits; note: nearly all actives have a fitted effect of over 55% in size
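Treated cells incubate 48 hr (37 C, 5% CO2), are stained 40 min with Hoechst, and nuclear fluorescence is enumerated; a rise in nuclei with high DNA signal marks re-replication.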
ELG1 DNA repair: ELG1-dependent DNA repair inhibition. HEK293T ELG1-luciferase reporter, luminescence, 16 h; DNA damage induced by 5-fluorouridine. Potency, µM (doses to about 46.1 µM), hits mostly inhibitors. 330,000 compounds, 2.3% hits. AID 504467; note: nearly all actives have a fitted effect of over 55% in size
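In this reporter screen, reduction of luminescence relative to DMSO vehicle indicated activity. Compounds and 5-fluorouridine were added together to 2,000 cells per well, incubated for 16 hr at 37 °C, then developed with ONE-Glo.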
KB-V1 cytotox: KB-V1 MDR subline cytotoxicity; 400,000 compounds, 3.4% hits; KB-V1 MDR cells viability, CellTiter-Glo, 72 h; Potency, µM (titrated, usually from 46.1 µM), most hits filed as cytotoxic; note: nearly all actives have a fitted effect of over 60% in size
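KB-V1, DMEM (no phenol red) + 10% FBS; cpd pin-transferred, titration series; 72 h, 37 degrees C; CellTiter-Glo, luminescence. Data normalized, curve-fit.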
Of the large screens only hits and unclear results are named; the others gave an inactive call. Most compounds without a hit are left out; they make up all but 8.1% or so of the library. Calls come from the whole dose curve; as a rule, active = well fitted curve in the direction sought with a large enough effect; inconclusive = small, poorly fitted or top-dose-only effect, or another doubt; inactive = no such curve, though single readings can be large; an effect the other way counts as inactive or inconclusive.

COc1ccccc1NC(=O)CNC(c1ccccc1)c1ccccc1	MCF10A rereplic inconclusive
COC(=O)c1sc(NC(=O)C2c3ccccc3Oc3ccccc32)c(C(=O)OC)c1C	KB-V1 cytotox 12µM (no result: SW480 rerep)
COc1ccc(/C=C/C(=O)OCC(=O)NC(C)CCc2ccccc2)cc1 (stereo not given)	none
Cc1ccc(NC(=O)C2=C(c3ccccc3)S(=O)(=O)CCS2(=O)=O)cc1	KB-3-1 cytotox inconclusive, MCF10A rereplic inconclusive, SW480 rerep 2.1µM, ELG1 DNA repair inconclusive, KB-V1 cytotox inconclusive
Cc1cc(C(=O)CSc2nc3ccccc3o2)c(C)n1C1CC1	MCF10A rereplic 23.1µM, ELG1 DNA repair inconclusive, KB-V1 cytotox inconclusive
Cc1cc(C)cc(OCC(=O)N(C)CC(=O)Nc2ccc(Cl)c(C(F)(F)F)c2)c1	KB-3-1 cytotox inconclusive, MCF10A rereplic 6.5µM
O=C(Nc1cccc(Cl)c1)N1CCSc2ccccc21	none (no result: MCF10A rereplic, SW480 rerep, ELG1 DNA repair)
COc1cccc(CC(=O)Nc2ccc3c(c2)OC2(CCCC2)O3)c1	ELG1 DNA repair inconclusive
CC(Oc1ccc(Cl)cc1Cl)C(=O)NC1=NN(c2ccccc2)C(=O)C1 (stereo not given)	MCF10A rereplic 18µM
Cc1oc2c(c1C(=O)c1ccc(Cl)cc1)C(=O)C(=O)c1ccccc1-2	KB-3-1 cytotox inconclusive, MCF10A rereplic 7.3µM, KB-V1 cytotox 16µM
Cc1nc2ccc(NC(=O)Cc3ccc(Br)cc3)cc2s1	SW480 rerep inconclusive, ELG1 DNA repair inconclusive
O=C(N/N=C/c1cccc(F)c1)c1ccc(Cl)cc1	ELG1 DNA repair inconclusive
COc1cc(-c2noc(C)c2/C=C/c2ccc(C(=O)O)cc2)cc(OC)c1OC	KB-3-1 cytotox inconclusive, MCF10A rereplic inconclusive, SW480 rerep inconclusive
CC1=C(c2ccc(C)c(C)c2)S(=O)(=O)N=C1N1CCC(C(=O)N2CCCCC2)CC1	none (no result: MCF10A rereplic, SW480 rerep, ELG1 DNA repair)
CN(CC(=O)Nc1cc(C(F)(F)F)ccc1-n1cncn1)Cc1nc2ccccc2c(=O)[nH]1	none (no result: ELG1 DNA repair)
COc1c2ccoc2cc2oc(=O)ccc12	KB-V1 cytotox 25.9µM
O=C1c2ccccc2S(=O)(=O)c2cc(C(=O)N(c3ccccn3)c3ccccn3)ccc21	KB-V1 cytotox 15µM
CCOC(=O)c1c(NC(=O)CSc2ncnc3ccccc23)sc(C)c1C	ELG1 DNA repair 12µM
O=C(/C=C/c1ccc(Br)cc1)NCCCn1ccnc1	none
CC(=O)Nc1ccc(S(=O)(=O)NC(CSc2ccc(C(=O)O)cc2[N+](=O)[O-])C(=O)O)cc1 (stereo not given)	KB-V1 cytotox inconclusive
COc1ccccc1C(=O)NC(=O)COC(=O)c1oc2ccccc2c1C	none
Cc1ccc2cc(C#N)c(NCCNC(=S)NCCCN(C)C)nc2c1C	MCF10A rereplic 21µM, SW480 rerep inconclusive, ELG1 DNA repair inconclusive
CSc1nc2ccc(Cl)cc2[nH]1	none
COc1ccc(C(O)c2nc(-c3cc(F)cc(F)c3)cs2)cc1 (stereo not given)	none (no result: MCF10A rereplic, SW480 rerep, ELG1 DNA repair)
Cc1ccc2c(=O)cc(C(=O)NCCc3ccc(S(N)(=O)=O)cc3)oc2c1	ELG1 DNA repair 9.2µM
Cn1c(CCC(=O)O)nc2cc(S(=O)(=O)N3CCCCC3)ccc21	none
Cc1ccc(S(=O)(=O)Nc2ccc(C(OC(=O)c3ccccc3[N+](=O)[O-])(C(F)(F)F)C(F)(F)F)cc2)cc1	KB-3-1 cytotox inconclusive, MCF10A rereplic inconclusive, SW480 rerep inconclusive, ELG1 DNA repair inconclusive, KB-V1 cytotox 3.7µM
O=C(NCc1ccccn1)C1CCCN(S(=O)(=O)c2cc(Cl)ccc2Cl)C1 (stereo not given)	KB-3-1 cytotox inconclusive, MCF10A rereplic 0.731µM, SW480 rerep inconclusive, KB-V1 cytotox 0.731µM (no result: ELG1 DNA repair)
CC(C)(C)c1ccc(C2CC2C(=O)N/N=C\c2cc3ccccc3nc2Cl)cc1 (stereo not given)	KB-V1 cytotox 10µM
Cc1cc(N2CCN(C)CC2)nc2ccc(NC(=O)Nc3cccc(Cl)c3)cc12	none (no result: MCF10A rereplic, SW480 rerep, ELG1 DNA repair)
Cc1ccc(C(=O)OCC(=O)NCc2ccc(Cl)cc2)s1	none (no result: MCF10A rereplic, SW480 rerep, ELG1 DNA repair)
C[C@@H]1[C@@H](Sc2ccccc2)CC(=O)O[C@@H]1c1ccc(-c2ccccc2)cc1	KB-3-1 cytotox inconclusive, KB-V1 cytotox inconclusive (no result: ELG1 DNA repair)
Cc1ccc2nc3c(cc(C(=O)NC4CCCC4)c(=N)n3C(C)C)c(=O)n2c1	none (no result: MCF10A rereplic, SW480 rerep, ELG1 DNA repair)
